This is one part of a sample in which the strongest signals are shown more often than they occur.

Data on 11 substances can be found in the supplement of paper PMC8728848.

Aggrecan (Rattus norvegicus), NP_071526, sequence (chain, as listed by the source): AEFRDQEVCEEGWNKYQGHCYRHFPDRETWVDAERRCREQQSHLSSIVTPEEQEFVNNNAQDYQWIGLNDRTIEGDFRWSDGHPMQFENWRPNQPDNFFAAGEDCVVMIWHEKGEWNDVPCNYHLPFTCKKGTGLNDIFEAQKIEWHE
6RG (Lolium perenne), sequence (chain, as listed by the source): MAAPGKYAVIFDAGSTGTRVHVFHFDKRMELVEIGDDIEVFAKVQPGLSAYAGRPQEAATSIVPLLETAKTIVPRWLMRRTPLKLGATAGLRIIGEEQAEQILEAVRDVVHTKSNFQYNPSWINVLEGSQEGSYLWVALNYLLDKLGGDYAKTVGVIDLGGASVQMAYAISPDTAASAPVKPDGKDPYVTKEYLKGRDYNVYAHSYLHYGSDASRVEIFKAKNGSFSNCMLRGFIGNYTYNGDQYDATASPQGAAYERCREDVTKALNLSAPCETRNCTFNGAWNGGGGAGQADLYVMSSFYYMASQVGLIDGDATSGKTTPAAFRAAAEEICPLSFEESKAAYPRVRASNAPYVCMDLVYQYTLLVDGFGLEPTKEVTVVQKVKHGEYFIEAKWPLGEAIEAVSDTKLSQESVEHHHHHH
Neurocan (Homo sapiens), O14594, sequence (O14594 other isoform, or with tags, fused parts or gaps): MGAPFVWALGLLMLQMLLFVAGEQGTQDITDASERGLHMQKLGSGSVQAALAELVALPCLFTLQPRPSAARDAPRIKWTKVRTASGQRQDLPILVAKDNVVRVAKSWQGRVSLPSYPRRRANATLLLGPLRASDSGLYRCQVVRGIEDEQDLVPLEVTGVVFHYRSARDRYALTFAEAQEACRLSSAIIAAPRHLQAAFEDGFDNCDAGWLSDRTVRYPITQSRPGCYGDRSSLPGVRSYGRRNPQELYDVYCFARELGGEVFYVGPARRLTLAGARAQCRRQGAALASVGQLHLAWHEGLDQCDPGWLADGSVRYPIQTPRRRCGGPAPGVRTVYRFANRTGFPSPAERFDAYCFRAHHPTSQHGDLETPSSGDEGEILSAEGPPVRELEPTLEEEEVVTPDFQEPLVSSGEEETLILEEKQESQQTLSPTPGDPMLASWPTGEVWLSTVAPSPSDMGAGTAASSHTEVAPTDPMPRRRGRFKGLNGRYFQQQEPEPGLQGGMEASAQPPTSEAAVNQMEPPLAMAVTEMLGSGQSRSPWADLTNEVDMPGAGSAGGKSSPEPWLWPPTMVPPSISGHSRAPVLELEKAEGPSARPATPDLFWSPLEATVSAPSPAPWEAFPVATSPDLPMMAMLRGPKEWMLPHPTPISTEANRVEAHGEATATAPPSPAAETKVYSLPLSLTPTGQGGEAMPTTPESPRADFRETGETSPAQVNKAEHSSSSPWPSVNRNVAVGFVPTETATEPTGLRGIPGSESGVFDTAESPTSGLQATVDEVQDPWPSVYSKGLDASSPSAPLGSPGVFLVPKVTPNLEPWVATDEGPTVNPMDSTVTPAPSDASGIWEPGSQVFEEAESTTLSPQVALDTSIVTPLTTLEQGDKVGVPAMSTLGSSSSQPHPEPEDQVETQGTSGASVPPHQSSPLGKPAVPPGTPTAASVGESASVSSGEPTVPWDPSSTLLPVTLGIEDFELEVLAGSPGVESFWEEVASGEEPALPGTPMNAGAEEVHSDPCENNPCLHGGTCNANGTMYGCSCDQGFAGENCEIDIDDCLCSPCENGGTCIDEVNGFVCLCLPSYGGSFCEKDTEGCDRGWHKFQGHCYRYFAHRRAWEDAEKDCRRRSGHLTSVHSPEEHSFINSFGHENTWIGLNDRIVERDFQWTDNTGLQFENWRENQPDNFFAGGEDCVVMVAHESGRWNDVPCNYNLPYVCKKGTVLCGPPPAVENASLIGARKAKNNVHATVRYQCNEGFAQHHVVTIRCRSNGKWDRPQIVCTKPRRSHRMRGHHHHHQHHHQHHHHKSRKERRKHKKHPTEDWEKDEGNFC
C3b (Homo sapiens), P01024, sequence (P01024 23-667): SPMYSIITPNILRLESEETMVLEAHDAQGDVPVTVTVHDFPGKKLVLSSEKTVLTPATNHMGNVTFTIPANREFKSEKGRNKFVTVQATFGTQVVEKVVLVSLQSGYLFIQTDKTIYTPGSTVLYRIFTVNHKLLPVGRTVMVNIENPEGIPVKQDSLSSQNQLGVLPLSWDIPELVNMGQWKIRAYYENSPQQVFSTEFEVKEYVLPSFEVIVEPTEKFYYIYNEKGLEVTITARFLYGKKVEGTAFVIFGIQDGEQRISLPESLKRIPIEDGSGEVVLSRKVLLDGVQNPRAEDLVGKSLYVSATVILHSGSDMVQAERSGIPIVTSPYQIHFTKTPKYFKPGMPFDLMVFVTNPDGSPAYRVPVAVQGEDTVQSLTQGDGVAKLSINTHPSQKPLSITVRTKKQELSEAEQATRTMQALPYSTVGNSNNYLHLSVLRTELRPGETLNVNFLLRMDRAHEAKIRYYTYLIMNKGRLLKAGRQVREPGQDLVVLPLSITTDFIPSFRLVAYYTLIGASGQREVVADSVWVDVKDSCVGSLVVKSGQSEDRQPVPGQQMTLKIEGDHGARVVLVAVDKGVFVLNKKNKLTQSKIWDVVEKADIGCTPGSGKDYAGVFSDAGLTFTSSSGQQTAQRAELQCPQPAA
Regenerating Gene IV (Homo sapiens), Q9BYZ8, sequence (Q9BYZ8 whole entry, looked up): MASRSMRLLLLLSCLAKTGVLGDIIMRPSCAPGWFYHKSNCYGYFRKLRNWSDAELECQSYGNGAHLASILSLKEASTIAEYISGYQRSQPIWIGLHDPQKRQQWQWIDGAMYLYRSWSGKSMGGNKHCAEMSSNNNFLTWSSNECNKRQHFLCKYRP
CHI3L1 (Homo sapiens), P36222, sequence (P36222 whole entry): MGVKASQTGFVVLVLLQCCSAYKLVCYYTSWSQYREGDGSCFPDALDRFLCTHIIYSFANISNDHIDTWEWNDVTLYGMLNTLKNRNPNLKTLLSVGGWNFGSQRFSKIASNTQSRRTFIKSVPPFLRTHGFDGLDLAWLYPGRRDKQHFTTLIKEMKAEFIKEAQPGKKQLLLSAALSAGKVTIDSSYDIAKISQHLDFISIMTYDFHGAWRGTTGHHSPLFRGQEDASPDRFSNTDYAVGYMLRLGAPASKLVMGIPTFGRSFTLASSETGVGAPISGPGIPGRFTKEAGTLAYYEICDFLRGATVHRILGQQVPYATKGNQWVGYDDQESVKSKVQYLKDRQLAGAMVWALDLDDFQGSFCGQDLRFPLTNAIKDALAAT
6RG (Lolium perenne), B9U140, sequence (B9U140 entry or part of it): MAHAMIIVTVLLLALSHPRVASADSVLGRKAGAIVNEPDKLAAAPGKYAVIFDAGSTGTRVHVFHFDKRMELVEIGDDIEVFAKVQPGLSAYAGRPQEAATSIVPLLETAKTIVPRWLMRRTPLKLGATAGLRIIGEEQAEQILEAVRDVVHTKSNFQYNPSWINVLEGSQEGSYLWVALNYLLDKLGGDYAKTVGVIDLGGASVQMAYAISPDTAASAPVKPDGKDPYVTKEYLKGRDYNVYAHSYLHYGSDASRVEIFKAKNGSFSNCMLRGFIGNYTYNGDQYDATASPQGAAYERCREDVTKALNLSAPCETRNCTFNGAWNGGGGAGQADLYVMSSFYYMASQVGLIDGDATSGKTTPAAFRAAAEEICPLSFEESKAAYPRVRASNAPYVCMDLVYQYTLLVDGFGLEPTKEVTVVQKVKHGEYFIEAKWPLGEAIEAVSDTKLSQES
Avaren (Actinomycete K97), sequence (chain, as listed by the source): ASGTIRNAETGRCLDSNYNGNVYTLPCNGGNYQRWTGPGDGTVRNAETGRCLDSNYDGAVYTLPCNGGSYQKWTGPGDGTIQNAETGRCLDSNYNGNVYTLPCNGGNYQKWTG

For the first experiment, the system named is Gal(b1-3)GlcNAc(b1-3)Gal(b1-4)Glc. In words: glycan array binding signal (z-score within array); higher = stronger binding. To be noted: glycan notation: IUPAC condensed, linker removed. A digest of the protocol: (§1)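 Columns mapping to the same glycan were averaged after glycan names were converted to IUPAC-condensed notation. The data come from 3228 arrays in the Consortium for Functional Glycomics database, limited to those with an available protein sequence. Binding is reported as a within-array Z-score averaged across arrays of one protein sequence and across linkers.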
Take 6RG (Lolium perenne): the “glycan array binding signal (z-score)” value was 6.36. For Aggrecan (Rattus norvegicus), NP_071526, the “glycan array binding signal (z-score)” value worked out at 0.002. With Avaren (Actinomycete K97), the “glycan array binding signal (z-score)” value stood at 0.952.

Another experiment has as its system Gal(b1-3)[Fuc(a1-4)]GlcNAc(b1-3)Gal(b1-3)[Fuc(a1-4)]GlcNAc. The description is as above. The note with it: glycan notation: IUPAC condensed, linker removed. A digest of the protocol:
as §1
On to “Regenerating Gene IV (Homo sapiens), Q9BYZ8”, for which the “glycan array binding signal (z-score)” value was -0.411. On the same count and under the same terms, for Neurocan (Homo sapiens), O14594 the value was 2.48; for Aggrecan (Rattus norvegicus), NP_071526, 0.137.

With C3b (Homo sapiens), P01024, the “glycan array binding signal (z-score)” value was 0.483.

For the next experiment, the system named is Gal(b1-3)[GlcNAc(b1-6)]GalNAc. The experiment is described as above. The note with it: glycan notation: IUPAC condensed, linker removed. An outline of the steps:
as §1
With MpAFP RI GFP (Marinomonas primoryensis), the “glycan array binding signal (z-score)” value is -0.258. For 6RG (Lolium perenne), the “glycan array binding signal (z-score)” value was -0.16. On to HARE (Homo sapiens), Q8WWQ8, for which the “glycan array binding signal (z-score)” value was -0.451.

In another experiment the test system is Gal(b1-3)[Neu5Ac(a2-6)]GlcNAc(b1-6)Gal(b1-4)Glc. Described as above. The note with it: glycan notation: IUPAC condensed, linker removed. An outline of the steps: as §1
Consider 6RG (Lolium perenne), for which the “glycan array binding signal (z-score)” value came to 4.25. As to 6RG (Lolium perenne), B9U140, the “glycan array binding signal (z-score)” value was -0.249. In the case of Aggrecan (Rattus norvegicus), NP_071526, the “glycan array binding signal (z-score)” value was -0.144.

The test system of another experiment is Gal(b1-4)GlcNAc(b1-2)Man(a1-3)Man(b1-4)GlcNAc(b1-4)GlcNAc. The experiment is described as above. The note with it: glycan notation: IUPAC condensed, linker removed. A digest of the protocol:
as §1
For the substance Siglec-8 (Homo sapiens), Q9NYZ4, the “glycan array binding signal (z-score)” value is -0.306. The same measure, in the same setting: for CHI3L1 (Homo sapiens), P36222 the value was -0.118. On to Neurocan (Homo sapiens), O14594, for which the “glycan array binding signal (z-score)” value is 0.015.
